Assay results from PubChem BioAssay (NCATS).
“And” between values parts separate entries of the source, which are not always exact repeats. Equal entries are not always repeated. Inconclusive results are not listed. The source made the active and inactive calls. Calls follow the shape of the dose curve; as a rule, active = well fitted curve in the direction sought with a large enough effect; inconclusive = small, poorly fitted or top-dose-only effect, or another doubt; inactive = no such curve, though single readings can be large; an effect the other way counts as inactive or inconclusive.

Columns and labels:
[1] = tested on: CRL-7250; test: Cytotoxic Profiling of Annotated Libraries Using Quantitative High-Throughput Screening (AID 1296008); conditions: Five cell lines viability, CellTiter-Glo ATP luminescence, 48-72 h; max response: hits give low values; also: nearly all actives have a fitted effect of over 60% in size
Summary of the method: (§1)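 Cells exposed to compounds for 48 or 72 hr at 37 degrees Celsius. Viability read as ATP-coupled luminescence with CellTiter-Glo after 10 min at room temperature.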

[2] = tested on: HEK293; test: as above; conditions: Five cell lines viability, CellTiter-Glo ATP luminescence, 48-72 h; max response: hits give low values
Summary of the method: as §1

[3] = tested on: HaCat; test: as above; conditions: Five cell lines viability, CellTiter-Glo ATP luminescence, 48-72 h; max response: hits give low values
Summary of the method: as §1

[4] = tested on: KB-3-1; test: as above; conditions: Five cell lines viability, CellTiter-Glo ATP luminescence, 48-72 h; max response: hits give low values
Summary of the method: as §1

[5] = tested on: NIH3T3; test: as above; conditions: Five cell lines viability, CellTiter-Glo ATP luminescence, 48-72 h; max response: hits give low values
Summary of the method: as §1

[6] = tested on: HACAT; test: qHTS assay to identify novel small-molecules to repurpose for Merkel cell carcinoma treatment (AID 1296009); conditions: MCC and control cell lines, CellTiter-Glo viability, 72 h; at 44.8 µM (top of the series) unless noted; also: nearly all actives have a fitted effect of over 60% in size; also: potency is read from the fitted curve at half-maximal effect
Summary of the method: (§2)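 Cells were treated for 72 hr at 37 degree celsius with compounds in 8- or 11-point dose response. Viability was read by CellTiter-Glo luminescence, normalized to no-cell (cytotoxicity) and DMSO controls.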

[7] = tested on: HEK293T; test: as above; conditions: MCC and control cell lines, CellTiter-Glo viability, 72 h; at 44.8 µM (top of the series) unless noted
Summary of the method: as §2

[8] = tested on: MCC-13; test: as above; conditions: MCC and control cell lines, CellTiter-Glo viability, 72 h; series mostly up to 46 µM
Summary of the method: as §2

[9] = tested on: MCC-26; test: as above; conditions: MCC and control cell lines, CellTiter-Glo viability, 72 h; series mostly up to 46 µM
Summary of the method: as §2

[10] = tested on: MKL-1; test: as above; conditions: MCC and control cell lines, CellTiter-Glo viability, 72 h; series mostly up to 46 µM
Summary of the method: as §2

[11] = tested on: MKL-2; test: as above; conditions: MCC and control cell lines, CellTiter-Glo viability, 72 h; series mostly up to 46 µM
Summary of the method: as §2

[12] = tested on: UISO; test: as above; conditions: MCC and control cell lines, CellTiter-Glo viability, 72 h; series mostly up to 46 µM
Summary of the method: as §2

[13] = tested on: NIH3T3; test: as above; conditions: MCC and control cell lines, CellTiter-Glo viability, 72 h; series mostly up to 44.8 µM
Summary of the method: as §2

[14] = tested on: WaGa; test: as above; conditions: MCC and control cell lines, CellTiter-Glo viability, 72 h; series mostly up to 46 µM
Summary of the method: as §2

[15] = tested on: C33A; test: Primary qHTS to identify gynecologic anti-cancer compounds using libraries of approved drugs and bioactive compounds (AID 1345084); conditions: Gynecologic cancer cell panel viability, ATPlite luminescence, 48 h; series mostly up to 57.5 µM; also: nearly all actives have a fitted effect of over 55% in size
Summary of the method: (§3)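 Cells, 1,000 per well, plated 16 h, then exposed 48 h at 37 C to compounds. Viability by ATPlite luminescence after 15 min at room temperature.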

[16] = tested on: CAOV3; test: as above; conditions: Gynecologic cancer cell panel viability, ATPlite luminescence, 48 h; series mostly up to 57.5 µM
Summary of the method: as §3

[17] = tested on: CASKI; test: as above; conditions: Gynecologic cancer cell panel viability, ATPlite luminescence, 48 h; series mostly up to 57.5 µM
Summary of the method: as §3

[18] = tested on: Es-2; test: as above; conditions: Gynecologic cancer cell panel viability, ATPlite luminescence, 48 h; series mostly up to 57.5 µM
Summary of the method: as §3

[19] = tested on: HeLa; test: as above; conditions: Gynecologic cancer cell panel viability, ATPlite luminescence, 48 h; series mostly up to 57.5 µM
Summary of the method: as §3

[20] = tested on: Hek293T; test: as above; conditions: Gynecologic cancer cell panel viability, ATPlite luminescence, 48 h, control line for the selectivity index; series mostly up to 57.5 µM
Summary of the method: as §3
% is scaled to controls: 0 for no effect and ±100 for the full control effect.

C[C@H](CCC(=O)O)[C@H]1CC[C@H]2[C@H]3[C@@H](CC[C@]12C)[C@@]1(C)CC[C@@H](O)C[C@H]1C[C@@H]3O
inactive: max response [1] -2.21% | outcome [2] | outcome [3] | max response [4] 0.163% | max response [5] -1.17% | outcome [6] | outcome [7] | Potency [8] | Potency [9] | Potency [10] | Potency [11] | Potency [12]

OC[C@H]1O[C@@H](Oc2ccc(O)cc2)[C@H](O)[C@@H](O)[C@H]1O
inactive: max response [1] -2.9% | max response [2] 3.31% | outcome [3] | outcome [4] | outcome [5] | outcome [6] | Potency [8] | Potency [9] | Potency [10] | Potency [11] | Potency [13] | Potency [12] | Potency [14]

Nc1ncnc2c1ncn2[C@@H]1O[C@H](CO)[C@@H](O)[C@@H]1O
inactive: outcome [1] | max response [2] -0.764% | outcome [3] | outcome [4] | max response [5] 3.26% | outcome [6] | Potency [8] | Potency [12]
active: Potency [10] 14800 nM | Potency [11] 1660 nM | Potency [14] 1050 nM

C=C1c2cccc(O)c2C(O)=C2C(=O)[C@@]3(O)C(O)=C(C(N)=O)C(=O)[C@@H](N(C)C)[C@@H]3[C@@H](O)[C@H]12
inactive: max response [1] -8.75% | max response [2] 0.32% | outcome [3] | max response [4] 1.29% | max response [5] -2.7% | outcome [6] | Potency [8] | Potency [9] | Potency [10] | Potency [12] | Potency [14]

O=C(O)C1=NC(C(=O)O)CC(C=CN2c3cc(O)c(OC4OC(CO)C(O)C(O)C4O)cc3CC2C(=O)O)=C1 (centres undefined)
inactive: outcome [1] | outcome [2] | outcome [3] | max response [4] 2.69% | max response [5] 3.64% | outcome [6] | outcome [7] | Potency [8] | Potency [9] | Potency [10] | Potency [11] | Potency [12] | Potency [14]

O=C(NCCCCN1CCOCC1)c1cc2ccccc2o1
inactive: max response [1] -1.43% | max response [2] -14.9% | outcome [3] | outcome [4] | max response [5] 3.06% | outcome [6] | Potency [8] | Potency [9] | Potency [10] | Potency [11] | Potency [12] | Potency [14]

CN(CC=CC#CC(C)(C)C)Cc1cccc2ccccc12
inactive: max response [1] 1.65% | outcome [2] | outcome [3] | max response [4] 4.31% | max response [5] -1.72% | outcome [6] | outcome [7] | Potency [8] | Potency [9] | Potency [10] | Potency [11] | Potency [12] | Potency [14]

Cc1cc2nc3c(=O)[nH]c(=O)nc-3n(CC(O)C(O)C(O)CO)c2cc1C (centres undefined)
inactive: outcome [1] | max response [2] -3.68% | outcome [3] | max response [4] 9.48% | outcome [5] | outcome [6] | Potency [8] | Potency [9] | Potency [10] | Potency [11] | Potency [13] | Potency [12] | Potency [14]

CC1(C)[C@H]2CC[C@]3(C)[C@@H](C(=O)C=C4[C@@H]5C[C@@](C)(C(=O)O)CC[C@]5(C)CC[C@]43C)[C@@]2(C)CC[C@@H]1O
inactive: outcome [1] | max response [2] -1.55% | outcome [3] | max response [4] 1.07% | max response [5] -8.32% | outcome [6] | Potency [8] | Potency [9] | Potency [10] | Potency [11] | Potency [12] | Potency [14]

Nc1[nH]nc2nnc(-c3c(-c4ccccc4)nn4ccccc34)cc12
inactive: outcome [1] | max response [2] 2.02% and -4.98% | outcome [3] | outcome [4] | outcome [5] | outcome [6] | Potency [8] | Potency [9] | Potency [10] | Potency [13] | Potency [12] | Potency [15] | Potency [16] | Potency [17] | Potency [18] | Potency [19] | Potency [20]
active: Potency [14] 1050 nM

O=C1C(CCC(O)c2ccc(F)cc2)C(c2ccc(O)cc2)N1c1ccc(F)cc1 (centres undefined)
inactive: max response [1] -5.06% | outcome [2] | max response [3] 3.02% | max response [4] -2.23% | max response [5] 1.16% | outcome [7] | Potency [8] | Potency [9] | Potency [10] | Potency [11] | Potency [12] | Potency [14]

O=C(O)C1=CO[C@@H](O[C@@H]2O[C@H](CO)[C@H](O)[C@H](O)[C@H]2O)[C@@H]2C(CO)=CC[C@H]12
inactive: max response [1] 1.58% | outcome [2] | max response [3] -0.469% | max response [4] 7.89% | max response [5] -17.7% | outcome [7] | Potency [8] | Potency [9] | Potency [10] | Potency [11] | Potency [12] | Potency [14]

N[C@@H](CC(=O)N1CCn2c(nnc2C(F)(F)F)C1)Cc1cc(F)c(F)cc1F
inactive: max response [1] -4.16% | max response [2] 1.14% | outcome [3] | max response [4] -6.59% | max response [5] -2.27% | outcome [6] | Potency [8] | Potency [9] | Potency [10] | Potency [11] | Potency [12] | Potency [14]

CCOC(=O)[C@@H](N)CCC(=O)N[C@@H](CSCc1ccccc1)C(=O)N[C@@H](C(=O)OCC)c1ccccc1
inactive: outcome [1] | max response [2] -7.26% | outcome [3] | max response [4] -0.167% | max response [5] 1.31% | outcome [6] | Potency [8] | Potency [9] | Potency [12] | Potency [14]
